SKKanGAS inh – S. pyogenes SKKanGAS growth inhibitors in kanamycin, primary screen, streptokinase expression inhibitor project, SKKanGAS strain, BacTiter-Glo luminescence. 6 h. inhibition, % at 7.5 µM. 300,000 compounds, 1.3% hits. AID 1662, 2009;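 active = mean replicate score, as percent of positive control median, at least 50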;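 note: strain carries kanamycin resistance gene driven by streptokinase promoter and grows in 40 µg/ml kanamycin; loss of luminescence reflects streptokinase promoter inhibition or plain growth inhibition; 0% = median of DMSO wells and 100% = positive control at its reference dose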
NALP3 yeast inh – NALP3 inflammasome inhibitors in reconstituted yeast, primary screen, luminescence, uHTS | Yeast reconstituted NLRP3/ASC/caspase-1, beta-gal luminescence, 24 h | inhibition, % at 10 µM | 330,000 compounds, 0.39% hits | AID 2825, 2010;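 active = inhibition of 50% or more; inactive = inhibition below 50%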;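 note: plate controls were induced DMSO wells for no effect and uninduced yeast grown without galactose for full effect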
TIM10 inh – growth inhibitors of isogenic TIM10 control yeast, primary screen, counter-screen for tim10-1 yeast inhibitor project, luminescence, uHTS | 330,000 compounds, 1.4% hits | inhibition, % at 10 µM | AID 463195, 2010 | S. cerevisiae TIM10 strain growth, BacTiter-Glo luminescence, 24 h;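 active = inhibition of 40% or more at the single tested concentration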;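 note: wild-type TIM10 isogenic control strain grown at permissive 25 °C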
tim23-1 inh – growth inhibitors of tim23-1 mutant yeast, primary screen, luminescence, uHTS; S. cerevisiae tim23-1 growth, BacTiter-Glo luminescence, 24 h; inhibition, % at 20 µM; 330,000 compounds, 1.3% hits; AID 463212, 2010;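 active = growth inhibition of the mutant yeast at or above 50%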;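 note: temperature-sensitive mutant grown at 25 °C; plate controls were DMSO-treated mutant yeast for no effect and medium wells lacking yeast for full effect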
tim10-1 inh – growth inhibitors of tim10-1 mutant yeast, primary screen, luminescence, uHTS | S. cerevisiae tim10-1 ts strain growth, BacTiter-Glo, 24 h | inhibition, % at 20 µM | 330,000 compounds, 2.2% hits | AID 463190, 2010;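 active = inhibition of at least 40%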;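 note: mutant grown at 25 °C; 0% = DMSO wells with yeast and 100% = wells holding no yeast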
PfHsp90 yeast 2 – growth inhibition of PfHsp90-expressing yeast, primary screen, antimalarial PfHsp90 inhibitor project, S. cerevisiae, BacTiter-Glo luminescence, single point, set 2; BacTiter-Glo ATP, 48 h; yeast lacking PDR1 and PDR3 efflux regulators; inhibition, % at 9.4 µM; 310,000 compounds, 0.32% hits;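 active = every replicate shows inhibition above about 80%, whatever the replicate mean, limit read from the data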;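 note: 0% = DMSO neutral controls and 100% = 20 µM radicicol positive controls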
tim10-1 conf – growth inhibitors of tim10-1 mutant yeast, confirmation, single concentration, luminescence, S. cerevisiae; inhibition, % at 20 µM; AID 463213, 2010; shares compounds with tim10-1 inh; S. cerevisiae tim10-1 ts strain growth, BacTiter-Glo, 24 h; 7,400 compounds, 56% hits;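 active = inhibition of yeast growth at or above a set limit in either of two repeat tests at 20 µM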;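 note: tim10-1 mutant grown at permissive 25 °C to find synthetic lethal compounds; 0% = DMSO yeast wells and 100% = medium wells without yeast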
Starred values were filed as active, the others as inactive; ? = inconclusive; / = not tested or not shown. Sampled rows, rich in hits. Any-hit rate of the full collection: about 4.6%.

SMILES	SKKanGAS inh	NALP3 yeast inh	TIM10 inh	tim23-1 inh	tim10-1 inh	PfHsp90 yeast 2	tim10-1 conf
CCN(CC)CCC(C)OC(c1ccccc1)c1ccccc1 (configuration not stated)	-14.1	19.0	5.7	13.3	-8.5	2.2	/
O=C(CCN1C(=O)/C(=C/c2cccs2)SC1=S)N1CCCCC1	0.3	24.5	23.6	38.9	41.5*	15.0	12.1
N#Cc1ccccc1S(=O)(=O)N1CCN(C(=O)C2CCC2)CC1	-12.1	18.0	-1.8	-2.0	96.6*	-31.4	3.7
CC1(C)OC(=O)N(c2ccccc2)C12C=Cc1c(ccc3ccccc13)O2 (configuration not stated)	21.8	-1.8	23.2	-9.1	42.5*	-0.7	7.0
CCOC(=O)N1CCC(n2c(SCC(=O)NCc3ccccc3)nc3ccccc3c2=O)CC1	3.8	10.4	25.1	31.7	43.4*	0.8	20.9
Fc1cccc(F)c1CSc1nc2ccccc2[nH]1	0.3	26.0	35.1	32.4	42.6*	-15.3	30.0
Cc1ccc(S(=O)(=O)n2c([N+](=O)[O-])cnc2C)c(C)c1C	5.6	17.3	8.6	10.2	13.2	-14.0	/
O=C1C(Cl)=C(N2CCN(Cc3ccccc3)CC2)C(=O)N1Cc1ccccc1	39.5	15.6	28.1	26.4	44.0*	-3.5	13.7
Cc1c(C(=O)Nc2ccc(C(=O)Nc3ccccc3)cc2)cccc1[N+](=O)[O-]	-1.8	0.5	5.6	-2.4	-14.7	-16.5	/
CCOC(=O)c1c(CSc2ccccc2)n(C)c2ccc(O)c(CN3CCOCC3)c12	4.7	18.5	20.5	39.3	43.7*	-0.6	16.4
CN(CCc1ccccn1)C(=O)Nc1ccc(Cl)cc1	0.5	9.3	-21.2	0.5	8.9	-3.4	/
CCOC(=O)Cc1nnc2c(Nc3ccc(Cl)cc3)nc3nonc3n12	?	-16.8	30.1	48.6	50.5*	-13.4	33.2*
CN(CC(=O)O/N=C(\N)c1ccccn1)S(=O)(=O)c1cc(Cl)ccc1Cl	-1.0	18.8	22.0	34.2	43.4*	0.5	41.5*
Cc1nn(-c2ccccc2)c(C)c1/C=N/NC(=O)c1ccc(F)cc1	1.4	-1.7	12.5	16.4	20.4	-11.6	/
CC(C)(C)C(=O)NNC(=O)COc1ccc2ccccc2c1Br	-3.1	10.2	8.3	16.8	-5.6	3.9	/
COc1ccc(/C=C2/SC(=S)N(Cc3ccccc3)C2=O)cc1O	-1.2	35.7	10.1	26.2	27.0	-18.0	/
O=C(CCNC(=O)c1ccccc1Cl)Nc1nc(-c2ccc(F)cc2)cs1	5.6	11.0	15.4	32.1	13.2	1.3	/
S=C(NCC1CCCO1)N1CCN(c2nc(-c3ccccc3)cs2)CC1 (configuration not stated)	-8.7	0.2	7.2	29.8	52.6*	3.4	29.4
O=C(CN1C(=O)/C(=C/c2ccccc2)SC1=S)N1CCN(CCc2ccccn2)CC1	-1.0	4.7	18.0	39.7	41.9*	-1.7	30.1
CC1=CC(=O)C=C(C)C1=NOC(=O)/C=C\c1ccccc1	-10.1	-16.5	37.1	32.4	45.6*	4.3	32.1*
CCCN(CCC)S(=O)(=O)c1ccc(C(=O)Nc2nnc(-c3cc(OC)cc(OC)c3)o2)cc1	102.1*	13.2	22.4	-4.8	41.1*	-46.2	8.2
NS(=O)(=O)c1ccc(CCNC(=O)c2ccc([N+](=O)[O-])s2)cc1	6.8	1.5	-10.8	11.1	20.0	-10.8	/
CN(/N=C/c1cc(Br)cc(Br)c1O)c1ccccc1	-1.9	20.4	24.3	19.7	43.0*	-4.2	35.3*
CCCCCCCCCCS(=O)(=O)N/N=C/c1ccccc1OC	43.4	6.1	0.8	20.4	13.9	3.0	/
O=C(CCl)N1CCN(S(=O)(=O)Cc2ccccc2)CC1	/	16.7	17.6	29.4	42.8*	27.9	20.1
SMILES	SKKanGAS inh	NALP3 yeast inh	TIM10 inh	tim23-1 inh	tim10-1 inh	PfHsp90 yeast 2	tim10-1 conf
CCC(C(=O)N(C(C)C)C(C)C)c1ccccc1 (configuration not stated)	/	22.6	-7.3	-5.6	6.9	16.3	/
COCCNc1nc(N2CCCCC2)c2cnn(C)c2n1	21.1	8.0	-11.4	8.8	17.6	7.8	/
CCCCCCN1C=C/C(=C\C=C(C#N)C#N)c2ccccc21	16.7	13.9	36.7	47.0	49.4*	31.2	22.9
c1ccc(CCNc2ncnc3ccccc23)cc1	6.1	20.8	12.9	-3.8	2.1	-11.4	/
Fc1cccc(NC(=S)NCCc2ccccc2)c1	-9.9	1.3	22.7	37.2	36.7	-24.0	/
COc1cc(/C=N/NC(=O)c2nnn(-c3nonc3N)c2C(C)C)ccc1OCc1ccc(F)cc1	58.0*	19.4	8.7	3.9	43.1*	-6.8	-0.9
O=C(Nc1ccc(F)cc1)c1cc2ccccc2o1	-4.0	24.0	3.1	11.9	7.6	-5.3	/
O=[N+]([O-])c1ccc(Cl)cc1Sc1cccc2cccnc12	6.8	12.5	10.1	0.5	10.2	22.1	/
Cc1cc(C)c(C)c(S(=O)(=O)ON2C(=O)c3ccccc3C2=O)c1C	-7.1	22.6	27.1	36.0	59.1*	-10.7	61.1*
S=c1[nH]c(-c2ccccc2)cn1/N=C/c1ccccc1Br	10.8	19.2	15.3	24.9	41.9*	-51.8	11.2
CCC(=O)N1CCN(c2ccc(Cl)cc2NC(=O)c2ccc([N+](=O)[O-])o2)CC1	12.8	22.9	27.4	30.6	40.4*	-5.3	27.4
O=C(COC(=O)C1CCCCC1)Nc1cccc(Br)c1	/	18.2	11.6	25.0	10.9	-5.6	/
Nc1c(C(=O)NCc2ccc(F)cc2)c2nc3ccccc3nc2n1CCCN1CCOCC1	19.7	15.6	28.5	41.1	60.2*	14.1	6.3
COc1cccc2cc(C(=O)OCc3ccccc3)c(=O)oc12	-11.1	18.2	23.7	44.9	41.6*	7.1	23.1
Cc1ccccc1NC(=O)c1ccc([N+](=O)[O-])o1	7.6	13.3	36.8	39.0	51.0*	12.6	42.0*
COc1ccc(CC(=O)Nc2cc(Cl)ccc2C(=O)O)cc1	3.3	16.9	6.5	11.3	-2.4	-24.4	/

Source: PubChem
